Measurements: PubChem BioAssay (NCI)
About 79,000 compounds went through this panel and 15% of them were active in at least one assay; those are over-represented in the sample as a whole. No stated cut-off is given here; in the data, active means growth inhibition above about 70%; inactive means the rest.

Key:
[1] = NCI Yeast Anticancer Drug Screen. Data for the rad50 strain (AID 155);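 further: 0% = growth of vehicle-only cultures of the same strain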; settings: S. cerevisiae rad50 strain growth inhibition; at 50.0 µM; hits give high values
Summary of the method: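 Yeast carrying a defined DNA repair defect were exposed to test compounds, and growth was compared with vehicle-treated controls to give percent inhibition.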

[2] = NCI Yeast Anticancer Drug Screen. Data for the mec2-1 strain (AID 157); settings: S. cerevisiae mec2-1 strain, at 50.0 µM, hits give high values
Summary of the method: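 Vehicle-treated cultures served as reference for growth inhibition of compound-exposed mec2-1 yeast.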

[3] = NCI Yeast Anticancer Drug Screen. Data for the sgs1 mgt1 strain (AID 161);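 further: 0% = growth of cultures given vehicle only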; settings: S. cerevisiae sgs1 mgt1 strain, at 50.0 µM, hits give high values
Summary of the method: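 Mutant yeast exposed to compound; growth scored against vehicle-only wells.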

[4] = NCI Yeast Anticancer Drug Screen. Data for the cln2 rad14 strain (AID 165);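 further: 0% = growth equal to vehicle treated cultures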; settings: S. cerevisiae cln2 rad14 strain, at 50.0 µM, hits give high values
Summary of the method: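 Each compound was tested on cln2 rad14 yeast. Inhibition of growth was calculated against vehicle-exposed controls.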

[5] = NCI Yeast Anticancer Drug Screen. Data for the bub3 strain (AID 167); settings: S. cerevisiae bub3 mutant strain, at 50.0 µM, hits give high values
Summary of the method: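 Compounds were applied to a genetically altered yeast strain carrying a cell-cycle control defect. Growth inhibition was scored against vehicle-treated controls.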

[6] = NCI Yeast Anticancer Drug Screen. Data for the mlh1 rad18 strain (AID 175); settings: S. cerevisiae mlh1 rad18 strain growth inhibition; at 50.0 µM; hits give high values
Summary of the method: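 Vehicle-treated cultures served as the reference for growth inhibition in a yeast strain carrying DNA damage repair alterations exposed to each compound.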

Measured: growth inhibition

CCc1ccccc1NC(C)=O
inactive: [1] -4.75% | [2] -16.4% | [3] -8.7% | [4] -5.2% | [5] 0.25% | [6] -12.7%

c1ccc2c(c1)ccc1c3c(oc12)CCCC3
inactive: [1] -10.5% | [2] -6.45% | [3] -15.7% | [4] -36.4% | [5] 0.25% | [6] -5.9%

Cc1nn(C(=O)CC(=O)Nc2ccccc2Cl)c(C)c1N=Nc1ccccc1F
inactive: [1] -13.7% | [2] 4% | [3] -27.6% | [4] 21.9% | [5] 2.7% | [6] -14.6%

Cc1nc(-n2nc(-c3ccccc3)cc2-c2ccccc2)sc1C(=O)/C=C/c1ccc(Cl)c(Cl)c1
inactive: [1] 53.2% | [2] 4.55% | [3] 6.8% | [4] 21.1% | [5] 22.4% | [6] 12.8%

OCC(O)COc1ccc(OCc2ccccc2)cc1 (stereo not given)
inactive: [1] 2.65% | [2] -12.1% | [3] -3.4% | [4] -21.5% | [5] -5.05% | [6] -20.3%

O=S1(=O)C(c2ccccc2)C(N2CCCCC2)C1C1CC2c3ccccc3C1c1ccccc12 (stereo not given)
inactive: [1] 19.5% | [2] 32.6% | [3] 2.9% | [4] -28% | [5] 28.9% | [6] 30.2%

CC(C)=NOCCC#N
inactive: [1] 22.5% | [2] -0.05% | [3] -4.8% | [4] -16.6% | [5] 8.35% | [6] -14.3%

Cc1nn(CCO)c(N)c1C(N)=O
inactive: [1] 5.35% | [2] -4.25% | [3] 5.55% | [4] -13.4% | [5] 4.9% | [6] 16.9%

ON1c2ccc3ccccc3c2C=CC1(c1ccccc1)c1ccccc1
inactive: [1] -12.7% | [2] -2.75% | [3] -12.6% | [4] 23.2% | [5] 16.5% | [6] 10.9%

COC(=O)c1cc(C(C)O)nc2ccccc12 (stereo not given)
inactive: [1] 4.95% | [2] 3.95% | [3] 6.25% | [4] 0.65% | [5] 27% | [6] 6.35%

[O-]/[N+](=C\c1ccc(Cl)cc1)c1ccccc1
inactive: [1] -11.2% | [2] -14.1% | [3] -21.1% | [4] -8.85% | [5] -18.9% | [6] -7%

CCOP(=O)(OCC)/C(C#N)=C/c1cc(OC)ccc1OC
inactive: [1] 28.4% | [2] -4.75% | [3] -2.65% | [4] -8.9% | [5] -13.4% | [6] 11.8%

O=C(O)/C=C/c1ccncc1
inactive: [1] -1.7% | [2] -6.35% | [3] -7.15% | [4] 3.75% | [5] -0.3% | [6] 5.1%

Clc1ccc(N=Cc2ccc(C=Nc3ccc(Cl)c(Cl)c3)cc2)cc1Cl
inactive: [1] -7.7% | [2] -21.8% | [3] 15.7% | [4] 11% | [5] 16.9% | [6] 11.6%

OCC1NC(COC2OC(CO)C(O)C(O)C2O)C(O)C(O)C1O (stereo not given)
inactive: [1] -17.5% | [2] -14.9% | [3] -19% | [4] 17.1% | [5] -0.25% | [6] -6.25%

Cc1ccc(O)cc1C=C(Cl)Cl
inactive: [1] 18.6% | [2] 0.25% | [3] 35.6% | [4] 22.8% | [5] -0.3% | [6] 11.4%

N#C/C(=N\N=C(/C#N)c1ccc(Cl)cc1)c1ccc(Cl)cc1
inactive: [1] -5.8% | [2] -1.85% | [3] -5.5% | [4] -6.4% | [5] -4.25% | [6] -5.15%

O=c1[nH]cnc2c1nnn2CCCCCCCCCCCCn1nnc2c(=O)[nH]cnc21
inactive: [1] -5.9% | [2] -10.2% | [3] 4.5% | [4] -4.2% | [5] 12.7% | [6] 24.8%

CC(=O)OCC1OC(Nc2[nH]c(=O)n(C)c(=O)c2C(=O)CCl)C(OC(C)=O)C(OC(C)=O)C1OC(C)=O (stereo not given)
inactive: [1] 5.15% | [2] 18.5% | [3] 2.45% | [4] -2.55% | [5] -3.8% | [6] -4.15%

O=c1cc(NCc2c(Cl)cccc2[N+](=O)[O-])[nH]c(=O)[nH]1
inactive: [1] -8.8% | [2] 37.5% | [3] 14.7% | [4] -7.9% | [5] 15% | [6] -5.3%

CC(C)c1ccc(C(C)(C)O)cc1
inactive: [1] 4.75% | [2] 15.7% | [3] -19.8% | [4] -7.8% | [5] -6.8% | [6] -17.6%

CC1(O)C=CC(=O)C=C1
inactive: [1] 0.05% | [2] 6.75% | [3] -15.2% | [4] 1.95% | [5] -24.1% | [6] -7.6%

Cc1ccc(NC(=O)C2CCN(C)CC2)cc1
inactive: [1] -14.3% | [2] -15% | [3] -16.7% | [4] -23.4% | [5] -8.7% | [6] 7.85%

CCOC(=O)C1SC(=Nc2ccc(OC)c(OC)c2)N=C1C (stereo not given)
inactive: [1] 17.9% | [2] 4.2% | [3] 50.3% | [4] 4.95% | [5] 29.9% | [6] 1.4%

c1ccc2c(c1)SCCc1nncn1-2
inactive: [1] -6.6% | [2] 7.3% | [3] -1.4% | [4] -24.4% | [5] 8.5% | [6] 4.95%

CCCCCCCI
inactive: [1] -8.9% | [2] 20.9% | [3] 6.9% | [4] -21.6% | [5] 1.65% | [6] 23.8%

NC(Cc1cccc(F)c1)C(=O)O (stereo not given)
inactive: [1] -1.3% | [2] -30.1% | [3] 6.7% | [4] -12.4% | [5] -9.1% | [6] 10%

C(=C\c1ccccn1)/c1ccc(/C=C/c2ccccn2)cc1
inactive: [1] -31.2% | [2] 18.6% | [3] 8.3% | [4] -26.8% | [5] 3.25% | [6] 13.7%

COC(=O)/C(=C\C(=O)c1ccc(Br)cc1)NN=C(c1ccccc1)c1ccccc1
inactive: [1] -20.3% | [2] -1.55% | [3] -3.3% | [4] 4.25% | [5] -20.1% | [6] -20.4%

NS(=O)(=O)c1ccc(NC(=O)CC(=O)c2ccccc2)cc1
inactive: [1] -57.4% | [2] -32.7% | [3] -36% | [4] 0.35% | [5] -25.6% | [6] -38%

CCOC(=O)N1C2CC=CCC1C1(c3ccccc3)OC2(c2ccccc2)c2ccccc21
inactive: [1] -16.7% | [2] -3.95% | [3] -4.6% | [4] 5.05% | [5] -1.05% | [6] -24.1%

c1ccc(-c2cnc3cccnc3n2)cc1
inactive: [1] -2.1% | [2] -24.7% | [3] -19.2% | [4] -36.5% | [5] -10.1% | [6] -12.6%

Nc1[nH]c(=O)nc2c1ncn2C1OC(CO)C(O)C1O (stereo not given)
inactive: [1] -10.3% | [2] -27.6% | [3] -12.3% | [4] -3.65% | [5] -4.25% | [6] -10.2%

O=S(=O)(O)c1ccc[n+]([O-])c1
inactive: [1] 5.7% | [2] 15.4% | [3] -0.05% | [4] 39.5% | [5] 9.1% | [6] -8.2%

CC(C)c1cccc(C(C)C)c1NC(=O)C(=O)C1SC(=S)NC1=O (stereo not given)
inactive: [1] -23.6% | [2] -13.1% | [3] -18.9% | [4] 8.75% | [5] -11.3% | [6] -29.6%

Cc1ccc(C2SCC(=O)N2c2ccc(-c3ccc(-n4c(-c5ccccc5)nc5ccccc5c4=O)cc3)cc2)cc1 (stereo not given)
inactive: [1] 14% | [2] 6% | [3] 33% | [4] -0.45% | [5] 45.8% | [6] 55.8%

Cc1ccc(NC(=O)Oc2ccccc2C(=O)OCc2ccccc2)cc1
inactive: [1] 5.3% | [2] 7.1% | [3] 6.25% | [4] 20.1% | [5] 8.25% | [6] 1.25%

CC1CC[C@@]23CCC4(C)[C@@](C=CC5[C@@]6(C)CCC(=O)C(C)(C)C6CC[C@]54C)(OC2=O)[C@@H]3[C@H]1C (stereo not given in full)
inactive: [1] -14.8% | [2] -17.6% | [3] -14.7% | [4] -15.1% | [5] -14.5% | [6] -8.15%

O=c1[nH]c2c(Cl)cc(Cl)c(Cl)c2c2ccccc12
inactive: [1] -0.45% | [2] 7.65% | [3] 1.5% | [4] -18.4% | [5] 21.1% | [6] 4.85%

CC(CCl)NC(=O)Nc1cccc2c1CCCC2 (stereo not given)
inactive: [1] -12.5% | [2] 0.3% | [3] -3.9% | [4] -36% | [5] -2.6% | [6] 18.8%
